Measurements reported in the supplement of paper PMC11732987, “Enantioselective OTUD7B fragment discovery through chemoproteomics screening and high-throughput optimisation” (Communications Chemistry, 2025).
Unmarked numbers belong to inactive results.

Columns and labels:
Experiment in all cases: log2 ratio of Biotin-Ahx-Ub-VS probe labelling (fragment/DMSO); higher = less target engagement (more negative = stronger competition), active = hit call of the paper (q ≤ 0.05, log2 ratio ≤ -1)
Conditions in all cases: compound concentration: 200 uM; treatment time: 3 h
USP19 = target: T1, USP19 (UniProt O94966)
T1 sequence (whole entry): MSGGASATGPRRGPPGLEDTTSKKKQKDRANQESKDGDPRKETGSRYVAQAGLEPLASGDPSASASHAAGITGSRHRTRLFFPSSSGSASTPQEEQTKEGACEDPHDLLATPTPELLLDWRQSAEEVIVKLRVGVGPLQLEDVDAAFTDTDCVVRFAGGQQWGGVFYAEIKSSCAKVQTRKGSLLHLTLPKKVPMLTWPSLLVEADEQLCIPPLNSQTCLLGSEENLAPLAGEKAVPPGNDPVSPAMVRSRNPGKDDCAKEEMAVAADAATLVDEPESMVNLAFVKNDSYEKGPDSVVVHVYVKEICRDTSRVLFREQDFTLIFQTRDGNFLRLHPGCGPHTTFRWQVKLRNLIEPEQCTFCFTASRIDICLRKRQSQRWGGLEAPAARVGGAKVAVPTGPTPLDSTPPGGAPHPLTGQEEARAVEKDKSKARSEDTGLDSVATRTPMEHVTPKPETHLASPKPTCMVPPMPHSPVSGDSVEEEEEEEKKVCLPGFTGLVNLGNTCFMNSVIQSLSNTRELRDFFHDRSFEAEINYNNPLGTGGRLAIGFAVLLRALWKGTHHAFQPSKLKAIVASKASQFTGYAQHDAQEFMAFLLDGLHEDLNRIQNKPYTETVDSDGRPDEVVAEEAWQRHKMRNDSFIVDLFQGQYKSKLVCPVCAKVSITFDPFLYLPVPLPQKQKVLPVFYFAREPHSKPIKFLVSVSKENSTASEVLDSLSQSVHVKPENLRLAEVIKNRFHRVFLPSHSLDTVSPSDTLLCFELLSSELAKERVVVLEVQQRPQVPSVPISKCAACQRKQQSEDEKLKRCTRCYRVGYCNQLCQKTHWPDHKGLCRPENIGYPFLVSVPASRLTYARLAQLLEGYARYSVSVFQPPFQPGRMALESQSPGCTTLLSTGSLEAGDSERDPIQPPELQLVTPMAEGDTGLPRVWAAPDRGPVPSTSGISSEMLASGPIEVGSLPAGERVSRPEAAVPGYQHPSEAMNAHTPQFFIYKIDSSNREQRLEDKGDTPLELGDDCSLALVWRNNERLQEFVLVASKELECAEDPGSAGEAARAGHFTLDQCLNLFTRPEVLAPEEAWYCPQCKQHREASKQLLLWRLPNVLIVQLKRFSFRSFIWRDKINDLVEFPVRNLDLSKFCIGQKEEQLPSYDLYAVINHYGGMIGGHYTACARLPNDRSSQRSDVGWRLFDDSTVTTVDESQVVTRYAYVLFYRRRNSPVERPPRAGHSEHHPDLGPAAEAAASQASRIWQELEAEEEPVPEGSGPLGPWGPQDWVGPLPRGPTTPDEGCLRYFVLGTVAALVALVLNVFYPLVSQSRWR
Summary of the method: (§1)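 Labelled DUBs from HEK293T lysate were NeutrAvidin-enriched, digested with LysC and trypsin, and run by diaPASEF LC-MS/MS. Before that, each 495 µg sample in Tris/CHAPS/IGEPAL buffer with protease inhibitors was treated in triplicate with fragment at 200 µM or vehicle for 3 h, then with Biotin-Ahx-Ub-VS at 0.5 µM final for 1 h. Values are average log2 ratios of fragment over vehicle by unpaired t-test, based on global-median-normalised Spectronaut label-free quantities from proteins with ≥2 unique peptides.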

USP24 = USP24 (UniProt Q9UPU5)
Summary of the method: as §1

USP25 = target: T2, USP25 (UniProt Q9UHP3)
T2 sequence (whole entry): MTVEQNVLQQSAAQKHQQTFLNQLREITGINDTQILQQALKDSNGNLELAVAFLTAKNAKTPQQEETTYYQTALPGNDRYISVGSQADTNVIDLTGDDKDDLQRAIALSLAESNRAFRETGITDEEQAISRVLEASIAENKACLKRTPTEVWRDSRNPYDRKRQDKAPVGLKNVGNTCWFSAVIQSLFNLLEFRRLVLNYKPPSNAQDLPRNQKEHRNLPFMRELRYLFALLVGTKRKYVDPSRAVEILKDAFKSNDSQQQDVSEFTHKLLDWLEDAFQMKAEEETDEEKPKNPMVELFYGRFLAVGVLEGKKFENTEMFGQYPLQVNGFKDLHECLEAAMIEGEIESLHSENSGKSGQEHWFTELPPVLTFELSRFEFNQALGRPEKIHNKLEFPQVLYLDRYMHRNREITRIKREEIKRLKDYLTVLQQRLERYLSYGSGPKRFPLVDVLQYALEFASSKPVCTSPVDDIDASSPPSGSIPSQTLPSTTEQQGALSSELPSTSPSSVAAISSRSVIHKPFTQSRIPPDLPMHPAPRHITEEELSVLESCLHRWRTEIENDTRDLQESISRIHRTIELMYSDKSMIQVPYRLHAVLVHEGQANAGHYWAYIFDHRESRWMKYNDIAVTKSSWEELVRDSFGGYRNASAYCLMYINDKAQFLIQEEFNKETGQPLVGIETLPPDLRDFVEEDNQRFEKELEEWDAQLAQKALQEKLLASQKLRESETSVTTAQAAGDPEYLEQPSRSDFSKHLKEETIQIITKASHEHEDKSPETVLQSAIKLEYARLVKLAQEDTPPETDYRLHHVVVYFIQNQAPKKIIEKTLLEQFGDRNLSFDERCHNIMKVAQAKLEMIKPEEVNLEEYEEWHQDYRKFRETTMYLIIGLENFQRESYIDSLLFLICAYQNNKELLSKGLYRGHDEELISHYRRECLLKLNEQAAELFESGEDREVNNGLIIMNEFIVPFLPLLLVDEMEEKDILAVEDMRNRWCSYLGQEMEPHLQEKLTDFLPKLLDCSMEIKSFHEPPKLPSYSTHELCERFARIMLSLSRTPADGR
Summary of the method: as §1

USP28 = target: T3, USP28 (UniProt Q96RU2)
T3 sequence (whole entry): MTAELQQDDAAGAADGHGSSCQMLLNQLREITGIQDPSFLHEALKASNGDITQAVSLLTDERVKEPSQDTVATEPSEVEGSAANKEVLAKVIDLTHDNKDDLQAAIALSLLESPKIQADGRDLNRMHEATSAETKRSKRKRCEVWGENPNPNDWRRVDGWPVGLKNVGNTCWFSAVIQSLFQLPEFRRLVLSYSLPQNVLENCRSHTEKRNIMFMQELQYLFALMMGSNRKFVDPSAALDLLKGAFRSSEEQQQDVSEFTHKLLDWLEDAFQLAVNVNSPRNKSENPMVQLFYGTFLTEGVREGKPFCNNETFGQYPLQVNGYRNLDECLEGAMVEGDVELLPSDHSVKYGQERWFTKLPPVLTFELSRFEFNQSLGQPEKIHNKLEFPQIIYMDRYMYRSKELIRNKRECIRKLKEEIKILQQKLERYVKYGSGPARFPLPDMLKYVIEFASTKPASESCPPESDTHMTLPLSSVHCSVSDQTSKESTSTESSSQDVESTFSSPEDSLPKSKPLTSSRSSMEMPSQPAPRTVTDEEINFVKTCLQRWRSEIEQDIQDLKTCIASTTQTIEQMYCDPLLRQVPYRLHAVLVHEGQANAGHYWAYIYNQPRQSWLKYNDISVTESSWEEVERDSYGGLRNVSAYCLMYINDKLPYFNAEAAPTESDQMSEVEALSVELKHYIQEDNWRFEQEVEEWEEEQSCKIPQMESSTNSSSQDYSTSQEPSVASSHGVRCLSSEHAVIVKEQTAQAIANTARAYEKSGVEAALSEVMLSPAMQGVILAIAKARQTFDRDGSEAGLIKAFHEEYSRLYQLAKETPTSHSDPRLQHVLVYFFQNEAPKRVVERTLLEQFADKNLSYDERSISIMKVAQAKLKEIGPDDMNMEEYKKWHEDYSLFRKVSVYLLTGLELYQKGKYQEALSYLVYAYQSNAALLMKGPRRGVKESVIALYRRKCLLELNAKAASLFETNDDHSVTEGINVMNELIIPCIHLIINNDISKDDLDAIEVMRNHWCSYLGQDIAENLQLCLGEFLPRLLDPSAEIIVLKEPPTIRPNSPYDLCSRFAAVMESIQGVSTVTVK
Summary of the method: as §1

USP24, sequence (Q9UPU5 whole entry): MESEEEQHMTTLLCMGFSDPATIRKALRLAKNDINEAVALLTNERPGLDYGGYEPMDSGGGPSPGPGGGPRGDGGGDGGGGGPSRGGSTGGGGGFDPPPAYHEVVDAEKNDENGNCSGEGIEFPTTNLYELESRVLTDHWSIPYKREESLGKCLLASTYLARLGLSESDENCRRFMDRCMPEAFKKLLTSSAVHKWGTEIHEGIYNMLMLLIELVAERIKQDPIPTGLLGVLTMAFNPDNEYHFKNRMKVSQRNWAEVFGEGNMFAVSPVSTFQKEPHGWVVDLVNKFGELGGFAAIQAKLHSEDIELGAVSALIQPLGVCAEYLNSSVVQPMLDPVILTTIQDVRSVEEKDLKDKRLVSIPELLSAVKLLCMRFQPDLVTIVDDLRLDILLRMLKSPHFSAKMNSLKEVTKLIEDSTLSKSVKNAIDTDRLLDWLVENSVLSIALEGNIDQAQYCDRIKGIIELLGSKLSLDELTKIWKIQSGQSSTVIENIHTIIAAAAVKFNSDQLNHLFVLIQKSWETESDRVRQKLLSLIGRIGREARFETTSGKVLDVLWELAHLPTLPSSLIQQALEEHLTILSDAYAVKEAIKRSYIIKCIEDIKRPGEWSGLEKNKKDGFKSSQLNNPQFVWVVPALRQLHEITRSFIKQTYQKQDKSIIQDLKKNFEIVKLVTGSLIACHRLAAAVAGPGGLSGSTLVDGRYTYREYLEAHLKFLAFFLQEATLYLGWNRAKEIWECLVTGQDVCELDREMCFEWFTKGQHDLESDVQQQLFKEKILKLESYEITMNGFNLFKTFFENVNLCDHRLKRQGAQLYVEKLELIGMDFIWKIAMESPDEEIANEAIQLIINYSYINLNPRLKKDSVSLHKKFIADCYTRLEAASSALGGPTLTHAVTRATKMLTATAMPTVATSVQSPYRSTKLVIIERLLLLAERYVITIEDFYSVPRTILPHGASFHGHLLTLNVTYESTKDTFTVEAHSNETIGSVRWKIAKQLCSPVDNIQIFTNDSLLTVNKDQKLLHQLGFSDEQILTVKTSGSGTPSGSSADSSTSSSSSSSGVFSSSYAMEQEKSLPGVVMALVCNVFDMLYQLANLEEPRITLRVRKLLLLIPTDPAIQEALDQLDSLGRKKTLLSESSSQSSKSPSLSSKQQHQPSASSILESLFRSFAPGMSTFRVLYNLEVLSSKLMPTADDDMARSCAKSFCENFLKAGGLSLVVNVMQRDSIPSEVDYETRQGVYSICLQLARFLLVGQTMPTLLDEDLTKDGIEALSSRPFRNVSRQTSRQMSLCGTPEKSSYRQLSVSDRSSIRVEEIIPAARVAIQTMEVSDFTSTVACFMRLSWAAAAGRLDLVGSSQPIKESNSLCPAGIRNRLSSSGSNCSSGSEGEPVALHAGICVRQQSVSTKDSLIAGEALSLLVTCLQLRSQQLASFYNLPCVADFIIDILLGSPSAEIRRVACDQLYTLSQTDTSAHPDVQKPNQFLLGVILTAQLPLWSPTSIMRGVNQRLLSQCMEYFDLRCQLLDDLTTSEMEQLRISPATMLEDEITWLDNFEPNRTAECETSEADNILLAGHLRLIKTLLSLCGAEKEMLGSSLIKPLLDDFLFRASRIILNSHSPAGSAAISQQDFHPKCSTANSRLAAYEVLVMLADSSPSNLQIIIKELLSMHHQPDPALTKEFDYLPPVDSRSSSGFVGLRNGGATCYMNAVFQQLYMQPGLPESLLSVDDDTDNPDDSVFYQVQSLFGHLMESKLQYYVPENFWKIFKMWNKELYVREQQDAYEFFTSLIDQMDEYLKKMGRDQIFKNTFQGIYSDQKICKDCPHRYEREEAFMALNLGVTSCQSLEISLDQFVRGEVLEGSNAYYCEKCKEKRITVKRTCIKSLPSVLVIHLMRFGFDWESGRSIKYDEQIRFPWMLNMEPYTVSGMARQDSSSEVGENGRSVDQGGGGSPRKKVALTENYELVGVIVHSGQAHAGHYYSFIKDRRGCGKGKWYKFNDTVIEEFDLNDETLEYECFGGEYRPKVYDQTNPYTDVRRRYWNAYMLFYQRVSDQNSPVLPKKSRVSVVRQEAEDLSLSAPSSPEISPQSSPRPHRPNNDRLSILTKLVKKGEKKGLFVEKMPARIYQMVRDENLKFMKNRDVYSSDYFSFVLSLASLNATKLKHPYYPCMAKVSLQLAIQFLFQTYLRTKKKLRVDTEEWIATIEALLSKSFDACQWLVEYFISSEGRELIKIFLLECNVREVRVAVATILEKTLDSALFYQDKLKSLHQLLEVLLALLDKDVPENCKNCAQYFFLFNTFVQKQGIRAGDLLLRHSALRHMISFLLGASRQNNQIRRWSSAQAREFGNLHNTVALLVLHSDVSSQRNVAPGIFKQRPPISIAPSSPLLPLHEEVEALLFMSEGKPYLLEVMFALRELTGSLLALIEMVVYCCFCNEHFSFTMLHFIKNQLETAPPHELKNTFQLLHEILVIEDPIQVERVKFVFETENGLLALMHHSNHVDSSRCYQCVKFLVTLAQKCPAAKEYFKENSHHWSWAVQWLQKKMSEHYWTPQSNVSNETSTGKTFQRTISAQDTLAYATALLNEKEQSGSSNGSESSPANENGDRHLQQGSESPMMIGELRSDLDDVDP

## O=C(CCl)N1CCc2[nH]c3ccccc3c2C1
USP19
  log2 ratio of Biotin-Ahx-Ub-VS probe labelling: -0.968
USP24
  log2 ratio of Biotin-Ahx-Ub-VS probe labelling: -1.93 (active)
USP25
  log2 ratio of Biotin-Ahx-Ub-VS probe labelling: -0.589
USP28
  log2 ratio of Biotin-Ahx-Ub-VS probe labelling: -0.765
